Results reported in PMC5540273 (PLoS ONE, 2017).

Tests used:
Details in all cases: concentration: 1 μM, replicates: in singlicate; n = 1
[1] = test system: PRKD3
[2] = test system: PRKG1
[3] = test system: PRKG2
[4] = test system: T1, PRKR
T1 construct: gene EIF2AK2

[5] = test system: PRKX
[6] = test system: PRP4
[7] = test system: T2, PYK2
T2 construct: gene PTK2B

[8] = test system: QSK
[9] = test system: RAF1
[10] = test system: RET
[11] = test system: RIOK1
[12] = test system: RIOK2
[13] = test system: RIOK3
[14] = test system: RIPK1
[15] = test system: RIPK2
[16] = test system: RIPK4
[17] = test system: RIPK5
[18] = test system: ROCK1
[19] = test system: ROCK2
[20] = test system: ROS1
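Note: KINOMEscan kinase panel screen.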

| SMILES | %Inh [1] | %Inh [2] | %Inh [3] | %Inh [4] | %Inh [5] | %Inh [6] | %Inh [7] | %Inh [8] | %Inh [9] | %Inh [10] | %Inh [11] | %Inh [12] | %Inh [13] | %Inh [14] | %Inh [15] | %Inh [16] | %Inh [17] | %Inh [18] | %Inh [19] | %Inh [20] |
| --- | --- | --- | --- | --- | --- | --- | --- | --- | --- | --- | --- | --- | --- | --- | --- | --- | --- | --- | --- | --- |
| C[C@@H](Oc1cc(-n2cnc3cc(-c4ccnc(NCCS(C)(=O)=O)c4)ccc32)sc1C(N)=O)c1ccccc1Cl [GSK907232] | 0% | 10% | 0% | 0% | 0% | 60% | 24% | 14% | 18% | 51% | 90.6% | 22% | 76% | 45% | 14% | 14% | 5% | 0% | 0% | 13% |
| O=C(Nc1ccccc1F)NC1CCN(c2ccnc(Nc3ccc(F)cc3)n2)CC1 [GSK1379800] | 0% | 15% | 0% | 0% | 7% | 45% | 0% | 1% | 16% | 4% | 58% | 0% | 43% | 26% | 0% | 16% | 0% | 10% | 31% | 0% |
| O=C(Nc1cccc(-c2nn3ccccc3c2-c2ccnc(Nc3cccc(C(F)(F)F)c3)n2)c1)c1c(F)cccc1F [GSK292658] | 29% | 3% | 0% | 0% | 8% | 5% | 0% | 2% | 72% | 73% | 17% | 6% | 0% | 7% | 63% | 0% | 0% | 0% | 1% | 0% |
| O=C(O)C(F)(F)F.O=C(O)C(F)(F)F.O=c1[nH]ccc2nc(N[C@@H]3CCCNC3)nc(Nc3ccc(S(=O)(=O)N4CCOCC4)cc3)c12 [GSK2177277] | 100% | 66% | 96.5% | 86% | 94.6% | 92.9% | 98.9% | 85% | 0% | 99.9% | 100% | 65% | 82% | 0% | 0% | 95.9% | 98.3% | 99.6% | 92.8% | 71% |
| Cc1ccc(S(=O)(=O)Nc2ccc(Nc3nccc(Nc4cccc5[nH]ncc45)n3)cc2)cc1 [GSK581271] | 0% | 0% | 5% | 0% | 6% | 53% | 12% | 6% | 10% | 8% | 78% | 40% | 34% | 5% | 69% | 0% | 0% | 0% | 8% | 25% |
| CCCCc1nn2ncccc2c1-c1ccnc(Nc2ccc(N3CCN(C)CC3)cc2)n1 [GW684941] | 86% | 0% | 4% | 0% | 31% | 36% | 40% | 43% | 0% | 99.5% | 52% | 44% | 49% | 22% | 74% | 29% | 56% | 32% | 30% | 71% |
| Cc1ccc(C(=O)Nc2ccc(Nc3ccnc4cc(-c5nccs5)ccc34)cc2O)cc1.Cl [GW494702] | 0% | 0% | 0% | 0% | 11% | 46% | 0% | 0% | 19% | 59% | 27% | 7% | 0% | 0% | 49% | 13% | 0% | 18% | 12% | 0% |
| O=C(NC1CCN(c2ccnc(Nc3ccc(F)cc3)n2)C1)c1cc2ccccc2s1 (stereo not shown) [GSK1379716] | 9% | 7% | 0% | 0% | 4% | 45% | 15% | 10% | 17% | 10% | 27% | 0% | 33% | 0% | 9% | 3% | 13% | 39% | 29% | 36% |
| O=C(Nc1n[nH]c2cc(-c3ccoc3)ccc12)C1CC1 [SB-738481] | 0% | 0% | 14% | 0% | 0% | 0% | 9% | 11% | 0% | 0% | 68% | 5% | 0% | 28% | 0% | 17% | 3% | 0% | 0% | 9% |
| O=C(Nc1cccc(-c2nn3ccccc3c2-c2ccnc(Nc3cccc(F)c3)n2)c1)c1c(F)ccc(F)c1Cl [GSK357952] | 39% | 1% | 1% | 0% | 22% | 8% | 0% | 5% | 79% | 84% | 24% | 51% | 16% | 0% | 35% | 0% | 0% | 3% | 18% | 18% |
| CN(C)Cc1ccc(-c2ccc3c(Nc4ccc(Oc5ccccn5)cc4)ccnc3c2)o1 [GW567148] | 0% | 0% | 0% | 0% | 22% | 4% | 0% | 0% | 0% | 1% | 8% | 4% | 0% | 0% | 95.3% | 0% | 0% | 6% | 11% | 0% |
| COc1cc(Nc2nccc(N3CCC(NC(=O)Nc4cccc(C(C)=O)c4)C3)n2)cc(OC)c1OC (stereo not shown) [GSK1379753] | 0% | 0% | 0% | 0% | 37% | 14% | 0% | 0% | 14% | 0% | 73% | 0% | 65% | 9% | 22% | 48% | 0% | 25% | 7% | 30% |
| Nc1ncnc2c1nc(-c1ccccc1)n2-c1ccccc1 [SKF-97293] | 22% | 7% | 0% | 27% | 3% | 15% | 8% | 26% | 0% | 17% | 0% | 1% | 6% | 3% | 7% | 27% | 36% | 56% | 43% | 15% |
| O=C(Nc1cccc(-c2nn3ncccc3c2-c2ccnc(Nc3ccccc3)n2)c1)c1c(F)cccc1F [GSK198271] | 47% | 0% | 0% | 0% | 11% | 6% | 27% | 10% | 94.1% | 99.7% | 4% | 17% | 16% | 0% | 94.8% | 10% | 6% | 34% | 0% | 28% |
| COc1ccc(-c2coc3ccc(-c4nnc(SCc5ccc(OC)c(C(F)(F)F)c5)o4)cc23)cc1 | 0% | 6% | 14% | 0% | 0% | 15% | 0% | 0% | 12% | 0% | 0% | 20% | 9% | 9% | 17% | 12% | 20% | 0% | 23% | 0% |
| CCS(=O)(=O)c1ccc(OC)c(Nc2nccc(-c3c(-c4cccc(NC(=O)c5c(F)cccc5F)c4)nn4ncccc34)n2)c1 [GSK326180] | 12% | 6% | 3% | 0% | 18% | 20% | 12% | 7% | 93.2% | 20% | 30% | 0% | 56% | 0% | 83% | 27% | 10% | 2% | 18% | 0% |
| COC(=O)Nc1nc2cc(Oc3ccc(NC(=O)Nc4cc(C(F)(F)F)ccc4F)cn3)ccc2[nH]1.Cl.Cl [GW681170] | 13% | 9% | 22% | 0% | 0% | 22% | 16% | 0% | 90.3% | 99.9% | 0% | 0% | 14% | 41% | 58% | 0% | 0% | 51% | 46% | 27% |
